Laboratory results from PubChem BioAssay AID504500 (NMMLSC, 2011).
Potency and affinity values are given separately. Calls of active or inactive are those of the source.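 The calls were made as follows: active = compounds whose curve fit is tight, with span above 25% and half-effect concentration below 10 µM; inactive = the rest.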

Target: Beta-adrenergic receptor kinase 1 (Homo sapiens) (UniProt P25098)
Assay: aptamer displacement from bead-bound GRK2 – biochemical, cherry pick 1, bead flow cytometry, dose response (AID 504500)
Settings: bead-bound biotinylated GRK2, FAM-aptamer displacement; series mostly up to 33 µM; inhibition of aptamer binding: at the top concentration

Chain of Beta-adrenergic receptor kinase 1 (Homo sapiens) (P25098 whole entry, looked up): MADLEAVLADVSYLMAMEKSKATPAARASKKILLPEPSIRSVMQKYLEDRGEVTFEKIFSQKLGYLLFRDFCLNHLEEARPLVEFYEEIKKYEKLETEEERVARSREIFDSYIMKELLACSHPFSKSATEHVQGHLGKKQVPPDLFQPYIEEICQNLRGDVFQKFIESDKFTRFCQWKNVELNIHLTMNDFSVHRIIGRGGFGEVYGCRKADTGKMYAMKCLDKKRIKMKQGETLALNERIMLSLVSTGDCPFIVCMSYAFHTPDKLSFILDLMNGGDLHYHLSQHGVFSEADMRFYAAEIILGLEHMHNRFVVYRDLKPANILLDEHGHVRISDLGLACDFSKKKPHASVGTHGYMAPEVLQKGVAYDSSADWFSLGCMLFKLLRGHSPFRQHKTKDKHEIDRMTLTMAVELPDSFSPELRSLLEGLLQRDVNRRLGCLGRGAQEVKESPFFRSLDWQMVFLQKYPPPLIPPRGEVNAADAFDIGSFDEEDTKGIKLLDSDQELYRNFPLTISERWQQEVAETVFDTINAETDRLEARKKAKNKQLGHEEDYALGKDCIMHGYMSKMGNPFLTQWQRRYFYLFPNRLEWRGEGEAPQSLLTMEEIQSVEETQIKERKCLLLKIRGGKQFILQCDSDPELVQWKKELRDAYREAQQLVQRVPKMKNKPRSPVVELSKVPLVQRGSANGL

Inhibition of aptamer binding, inactive:
Cc1ccc(C(=O)Nc2cccc(C(=O)NCc3ccco3)c2)cc1 2.31%
CCN1/C(=C/C(C)=C/c2sc3ccccc3[n+]2CC)Sc2ccccc21 17.1%
CC(=O)N1CCCc2cc(S(=O)(=O)CCC(=O)N3CCN(c4cccc(C)c4)C(C)C3)ccc21 (stereo not drawn) -2.62%
CN(C)c1cccc(C(=O)OCc2cc(=O)oc3cc(O)ccc23)c1 -6.6%
COC(=O)c1ccccc1NC(=O)CCS(=O)(=O)c1ccc(Br)s1 -0.55%
COCCNC(=O)C/C(C)=N/NC(=O)C(=O)NC1CCCCC1 2.44%
COc1ccc(N2CCN(C(CNS(=O)(=O)c3ccc(C)cc3)c3ccccc3)CC2)cc1 (stereo not drawn) 3.97%
O=C(CCS(=O)(=O)c1ccc(Br)cc1)NCc1ccco1 72.6%
CCN1/C(=C/c2ccc3cccc(C)c3[n+]2CC)Sc2ccccc21 44.9%
O=C(CC1SC(N2CCCCC2)=NC1=O)Nc1cccc(C(=O)NCc2ccc(F)cc2)c1 (stereo not drawn) 99.4%
O=C(CCS(=O)(=O)c1ccc(Br)cc1)NCCc1ccccc1 76.5%
O=C(CCS(=O)(=O)c1ccc(Br)s1)N1CCc2ccccc21 -2.03%
Cc1cc2ccccc2n1CCNC(=O)c1ccc(S(=O)(=O)N2CCCCC2)cc1 44.1%
Cc1cccc(CCNC(=O)CCS(=O)(=O)c2ccc(Br)cc2)c1 43.7%
CC(C)C(C(=O)O)N1C(=O)/C(=C/C=C/c2ccco2)SC1=S (stereo not drawn) 27.4%
O=C(CN1CCc2ccccc21)NC(=O)NCc1ccccc1 53.7%
COC(=O)c1ccc(NC(=O)CCS(=O)(=O)c2ccc(Br)cc2)cc1 76.5%
CCC(/C=C1\Sc2ccc(OC)cc2N1CC)=C\c1sc2ccc(OC)cc2[n+]1CCCS(=O)(=O)[O-] -7.34%
